# In PubChem BioAssay AID504832 (National Center for Advancing Translational Sciences (NCATS), 2011):
# In all, about 310,000 compounds went through this assay and about 18,000 (5.8%) were called active. Inconclusive results (about 22%) are left out. Calls follow the shape of the dose curve; as a rule, active = well fitted inhibition curve with a large enough effect; inconclusive = small, poorly fitted or top-dose-only effect, or another doubt; inactive = no such curve, though single readings can be large or run the other way. Many of the other results were omitted from the sample, so actives are more common in it than they were.
# Assay: Primary qHTS for delayed death inhibitors of the malarial parasite plastid, 48 hour incubation
# Settings: P. falciparum luciferase growth in erythrocytes; series mostly up to 28.7 µM; activity change, negative = inhibition: at the top concentration
# From the text: The goal of this screen is to discover new antimalarial compounds that act by inhibiting the development of the apicoplast in the malarial parasite Plasmodium falciparum. The biochemical processes that make this organelle essential for erythrocytic stage parasites are not well understood. However, antibiotics such as azithromycin and tetracycline, which target the apicoplast translational machinery, have a potent antimalarial effect.
# We have developed a cell-based assay that measures parasite growth based on the expression of an integrated copy of a firefly luciferase reporter. To detect small molecules that cause this "delayed death" phenotype, erythrocytes infected with the luciferase-expressing parasites were incubated with compounds for either one or two generations, corresponding to 48 and 96 hours, respectively. Compounds that inhibit parasite growth in the second generation, but not the first, should be enriched in antimalarials that target the apicoplast. Growth inhibition is detected by a decrease in luciferase activity.
# Assay Provider: David Fidock and Eric Ekland, Columbia University
# Keywords: NIH Roadmap, MLPCN, MLI, MLSMR, qHTS, NCGC, qHTS, malaria, luciferase, viability
# Four microliters of culture medium (RPMI 1640 with 0.5% w/v Albumax (GIBCO), 24 mM sodium bicarbonate and 10 ug/mL gentamycin) were dispensed by a Multi-drop Combi into white solid 1536-well plates (Grenier) and 23 nL compound was added by a pin tool. Four microliters of infected erythrocytes (2% hematocrit, 0.1% parasitemia final concentration) in culture medium were dispensed and the plates incubated for 48 hours at 37 C in 5% CO2. Two microliters of luciferase detection reagent was added and luminescence was detected by a ViewLux (PerkinElmer) reader.
# % is scaled to controls: 0 for no effect and ±100 for the full control effect; potency is read from the fitted curve at half-maximal effect.
Compound,"activity change, negative = inhibition",Potency
Cn1nnnc1SCC(=O)N1CCN(Cc2ccccc2)CC1,-3.12% (inactive),–
CSC(=S)N/N=C/c1c[nH]c2ccccc12,17.1% (inactive),–
O=C(NCCCn1ccnc1)/C(=C\c1ccccc1F)NC(=O)c1ccccc1,13.2% (inactive),–
C=CCn1c(N)cc(=O)nc1SCC(=O)Nc1cccc2ccccc12,1.48% (inactive),–
COc1ccc2ccn(C)c2c1,3.12% (inactive),–
Cn1c(SCC(=O)OC2CCCCC2)nnc1-c1ccc(S(=O)(=O)N2CCCC2)cc1,–,2.62 µM (active)
CCN(CC)c1ccc(S(=O)(=O)N2CCCCC2)cc1NC(=O)C1=COCCO1,–,13.1 µM (active)
O=C(CNc1cccc(S(=O)(=O)N2CCCCC2)c1)Nc1ccccc1F,-12.3% (inactive),–
Cn1nc(C(F)(F)F)c2cc(C(=O)N3CCOCC3)sc21,12.5% (inactive),–
O=C1NCC(=O)N(Cc2ccccc2)/C1=C/c1ccccc1,399% (inactive),–
Cc1ccc2c(cnn2C(=O)CCC(=O)NC2CCCC2)c1,7.75% (inactive),–
CCNC(=S)N(CCN(CC)CC)Cc1cc2cc3c(cc2[nH]c1=O)OCCO3,-16.8% (inactive),–
CC(C)Oc1ccc(CCc2n[nH]c(=S)n2Cc2ccccc2)cc1,–,2.08 µM (active)
Cc1sc2ncn(CC(=O)NCCCC(=O)N3CCN(c4ccccc4F)CC3)c(=O)c2c1C,17.2% (inactive),–
O=C(NC(Nc1nc2ccc([N+](=O)[O-])cc2s1)(C(F)(F)F)C(F)(F)F)c1ccccc1,–,1.65 µM (active)
O=C(NCCN1CCOCC1)/C(=C/c1ccc(F)cc1)NC(=O)c1ccccc1,15.1% (inactive),–
COc1ccc(S(=O)(=O)NC(C)c2ccccc2)cc1C(=O)N1CCCCC1 (centres undefined),-18.6% (inactive),–
N#Cc1ccc(Oc2cc(C(F)(F)F)nc(-c3ccccn3)n2)cc1,22.8% (inactive),–
CCCCC(=O)Nc1c2c(nn1-c1ccc([N+](=O)[O-])cc1)CS(=O)(=O)C2,11.6% (inactive),–
COc1ccc(OCC(O)CN(C)C(=O)C(C)Oc2ccccc2)cc1 (centres undefined),-15.8% (inactive),–
CC(C)NC(=O)C(c1ccc(F)cc1)N(C(=O)CCC(=O)Nc1ccccn1)c1ccccc1F (centres undefined),20.9% (inactive),–
CCOc1ccc(S(=O)(=O)Nc2ccc(C(=O)NCCCN3CCCC3=O)cc2)cc1,9.13% (inactive),–
COC(=O)c1ccc(CN2CCN(CCCc3ccccc3)C(CCO)C2)cc1 (centres undefined),-11% (inactive),–
Cc1cc(NC(=O)CSc2nc3c(cc2C#N)CCCCC3)no1,42.4% (inactive),–
CC(C)C(=O)Nc1oc(-c2ccccc2)cc1C#N,–,1.85 µM (active)

Compound,"activity change, negative = inhibition",Potency
O=C(O)c1cccnc1Sc1ncnc2sc3c(c12)CCC3,-7.35% (inactive),–
Cc1nn(Cc2ccccc2)c(C)c1C(=O)NCCN1C(=O)S/C(=C\c2ccc(F)cc2)C1=O,12.8% (inactive),–
COc1ccc(NC(=O)CCS(=O)(=O)c2cc3c(cc2Cl)NC(=O)CO3)cc1OC,21.5% (inactive),–
O=C(Nc1ccccc1)c1ccco1,60.9% (inactive),–
COc1ccc(C(=O)O/N=C(\N)Cc2ccc(Cl)cc2Cl)cc1OC,–,13.1 µM (active)
CCNC(=S)Nc1cccc(Cl)c1C,-16.4% (inactive),–
O=C(CN1CCCCCC1)Nc1c(Cl)cc(Cl)cc1Cl,54.7% (inactive),–
CC1CCN(C(=O)/C(=C\c2ccccc2)NC(=O)c2ccccc2)CC1,0.253% (inactive),–
COc1ccc(C(=O)N2CCCC(C(=O)c3ccccc3OC)C2)cc1OC (centres undefined),5.51% (inactive),–
O=c1c(-c2ccc3c(c2)OCCO3)c(C(F)(F)F)oc2cc(O)cc(O)c12,-13.8% (inactive),–
COc1ccccc1NC(=O)COC(=O)COc1ccccc1F,-7.22% (inactive),–
O=C(Nc1ccc(S(=O)(=O)N2CCCCC2)cc1)C1CC(=O)N(c2ccc(F)cc2)C1 (centres undefined),–,5.22 µM (active)
CCCCN(C)CCC(=O)Nc1ccc(Cl)cc1,-3.3% (inactive),–
Cc1cc(C)n(S(=O)(=O)c2cccc([N+](=O)[O-])c2)n1,0.663% (inactive),–
CCS(=O)(=O)Nc1ccc(C(=O)NCCSc2ccccc2)cc1,0% (inactive),–
Cc1c(CCOC(=O)c2cc([N+](=O)[O-])ccc2Cl)sc[n+]1CCCCS(=O)(=O)[O-],3.97% (inactive),–
O=C(COC(=O)c1ccccc1F)Nc1cc(S(=O)(=O)N2CCOCC2)ccc1N1CCCC1,-14.6% (inactive),–
CCOC(=O)N1CCN(CCC(=O)Nc2ccccc2)CC1,-15.3% (inactive),–
OC(CNCC1CCCO1)Cn1c2ccc(Br)cc2c2cc(Br)ccc21 (centres undefined),–,0.586 µM (active)
CCCCN(CC)C(=O)c1ccc2c(c1)OCO2,-5.43% (inactive),–
O=C(CCNC(=O)c1ccc(Br)cc1)NCCCc1ccccc1,25.6% (inactive),–
CC(CC(=O)Nc1ccc(F)cc1F)S(=O)(=O)c1ccc2c(c1)NC(=O)CO2 (centres undefined),3.89% (inactive),–
CCN1/C(=C\c2ccc3ccccc3[n+]2CC)Sc2cc(C)ccc21,–,1.17 µM (active)
Cc1onc(C(=O)Nc2ccc3c(c2)OCO3)c1[N+](=O)[O-],-3.19% (inactive),–
CN(CCc1ccccn1)C(=O)c1ccc(OC2CCN(Cc3ccccn3)CC2)cc1,0.5% (inactive),–

Compound,"activity change, negative = inhibition",Potency
COCCNc1cc(NCCOC)c([N+](=O)[O-])cc1[N+](=O)[O-],0.111% (inactive),–
CCOc1ccc(S(=O)(=O)N2CCN=C2Cc2ccccc2)cc1C,3.8% (inactive),–
CC(CCN1CCN=C1N(C)C)c1ccccc1 (centres undefined),-8.95% (inactive),–
COC(=O)CSc1nc2ccccc2c(=O)n1Cc1ccccc1,13.8% (inactive),–
CC(/C=C/c1ccccc1)=N\NC(=O)C1CC1(C)c1ccccc1 (centres undefined),–,11.7 µM (active)
CN(C(=O)COC(=O)Cn1cnc2c1c(=O)n(C)c(=O)n2C)C1(C#N)CCCCC1,22.8% (inactive),–
COC(=O)c1ccc(Nc2ncnc3sccc23)cc1,19.8% (inactive),–
O=C(Nc1ccc(NC(=O)c2ccco2)c(Cl)c1)c1cccc([N+](=O)[O-])c1,–,10.4 µM (active)
CCN1CCN(c2ccc(S(=O)(=O)N3CCCCC3)cc2NC(=O)Cc2c(Cl)cccc2Cl)CC1,-11.9% (inactive),–
CCOC(=O)C1CCN(S(=O)(=O)c2c(C)noc2C)CC1,24.2% (inactive),–
CCOc1ccc(NC(=O)CN(C)C(=O)c2c(C)noc2C)cc1OCC,5.49% (inactive),–
CCOc1ccc(NC(=S)N2CCC(NC(=O)c3ccccc3)CC2)cc1,25.8% (inactive),–
Cc1nn(Cc2ccccc2)c(C)c1C(=O)NCCCN1CCCC1=O,9.89% (inactive),–
N#CCN(C(=O)COC(=O)C1CC2CCCC(C1)C2=O)c1ccccc1 (centres undefined),-0.813% (inactive),–
Cc1ccc(S(=O)(=O)c2nnn3c2nc(N2CCN(c4ccccn4)CC2)c2ccccc23)cc1,–,1.47 µM (active)
CC(C)Nc1ccc(-n2nc3ccccc3[n+]2[O-])cc1,115% (inactive),–
COc1cccc(C(=O)Nc2c3c(nn2-c2cccc(C)c2C)CS(=O)(=O)C3)c1OC,–,10.4 µM (active)
O=C(CN1CCCSc2ccccc21)N1CCN(S(=O)(=O)c2ccccc2)CC1,4.98% (inactive),–
O=C(C[n+]1cc(-c2ccc(Cl)c(Cl)c2)n2c1CCC2)c1cccs1,–,2.08 µM (active)
O=C(c1cccnc1NCc1ccccc1)N1CCOCC1,6.15% (inactive),–
c1ccc2c(CSCc3nc4ccccc4[nH]3)cccc2c1,8.42% (inactive),–
CCCNC(=O)c1onc(CSc2ccc(F)cc2)c1C(=O)NC(C)C,–,9.28 µM (active)
COc1ccc(CCNC(=O)Cn2c(=O)n(CC3CCCO3)c(=O)c3ccccc32)cc1OC (centres undefined),-10.1% (inactive),–
CC(OC(=O)c1ccccc1NCCO)C(=O)Nc1ccnn1C(C)C (centres undefined),-26.5% (inactive),–
CC1CN(C(=S)Nc2ccccc2F)CC(C)O1 (centres undefined),-5.26% (inactive),–

Compound,"activity change, negative = inhibition",Potency
O=C(CCCO)N/N=C/c1cc(Br)ccc1O,-7.77% (inactive),–
Cc1nnc(N/N=C/c2ccccn2)[nH]c1=O,–,2.33 µM (active)
COc1cccc(CSc2nc3nc(C)cc(C)n3n2)c1,18.8% (inactive),–
COc1ccc(C(=O)COC(=O)CNC(=O)c2cccs2)cc1Br,12.2% (inactive),–
COc1ccc(C(=O)C2CCCN(C(=O)c3cc(C)on3)C2)cc1F (centres undefined),42.1% (inactive),–
Cn1cnnc1SCc1nnc(-c2ccccc2Br)o1,50.9% (inactive),–
COc1ccc(C(=O)CCC(=O)Nc2ccc(Cl)cc2)cc1,-0.415% (inactive),–
O=C(NCc1cccnc1)C12CC3CC(CC(C3)C1)C2,-8.11% (inactive),–
Cc1cc(N2CCN(c3ccccc3)CC2)nc(N2CCOCC2)n1,-20.2% (inactive),–
O=[N+]([O-])c1ccc(N2CCN(CC(O)COc3ccccc3)CC2)cc1 (centres undefined),39.3% (inactive),–
CCN1/C(=C/C(=S)Nc2ccccc2)Sc2ccccc21,4.72% (inactive),–
COc1ccc(Cc2nc3ccc(C(=O)N4CCC(N(C)C)C4)cc3o2)cc1 (centres undefined),-3.86% (inactive),–
CCOC(=O)N1CCN(C(=O)COC(=O)c2cccc(S(C)(=O)=O)c2)CC1,22.3% (inactive),–
CC(C)NS(=O)(=O)c1ccc(OCC(=O)NC2CCCCCC2)cc1,11.5% (inactive),–
COc1cccc(N(C(=O)c2ccn[nH]2)C2(C(=O)Nc3c(C)cccc3C)CCCCC2)c1,–,9.28 µM (active)
c1ccc(Cc2ccc(OCCn3ccnc3)cc2)cc1,–,9.28 µM (active)
O=[N+]([O-])c1ccc(N/N=C2/CCCCC2c2ccccn2)c([N+](=O)[O-])c1 (centres undefined),2.85% (inactive),–
COCc1cc(=O)n2[nH]c(C)c(-c3ccccc3)c2n1,-9.29% (inactive),–
Oc1ccccc1N1CCN(c2ncnc3sc(-c4ccccc4)cc23)CC1,–,13.1 µM (active)
CCCCN(C(=O)c1ccc(S(=O)(=O)N2CCOCC2)cc1)C1CCS(=O)(=O)C1 (centres undefined),-11.1% (inactive),–
O=C(CCS(=O)(=O)c1ccc2c(c1)NC(=O)CS2)NCc1ccccc1Cl,4.89% (inactive),–
Cc1cccc(N(C(=O)Cc2cccs2)C(C(=O)NCc2ccco2)c2ccncc2)c1 (centres undefined),9.15% (inactive),–
COc1ccc(OC)c(S(=O)(=O)n2c([N+](=O)[O-])cnc2C)c1,17.9% (inactive),–
COc1cccc(-c2nc(CS(=O)CC(=O)NCc3ccc(F)cc3)c(C)o2)c1 (centres undefined),27.8% (inactive),–
